The whole screen tested about 360,000 compounds, of which about 17,000 (4.7%) were called active. Not shown: some 5% with an inconclusive outcome. This is one part of a sample in which actives are shown more often than they occur. Unmarked numbers belong to inactive results. Rule as the data show it: active = activity change below about -50%; inconclusive = mostly about -30% to -49%; inactive = weaker than that.
% is scaled to controls: 0 for no effect and ±100 for the full control effect.

A short description of this experiment: qHTS for Inhibitors of Inflammasome Signaling: IL-1-beta AlphaLISA Primary Screen. Particulars: THP-1 LPS/ATP IL-1B secretion, 16 h, at 57.5 µM, stronger effect = lower value. From the text: Inflammasomes are a set of intracellular multi-protein complexes that enable autocatalytic activation of inflammatory caspases and drive the innate immune response to counter harmful agents. […] A qHTS assay, based on AlphaLISA technology, was developed to screen the Molecular Libraries Small Molecule Repository (MLSMR) to look for novel inflammasome inhibitors. The assay detects IL-1B using AlphaLISA anti-IL-1B acceptor and donor beads. A decreased emission signal, indicating reduced IL-1B secretion, is the desired outcome for this assay. NIH Chemical Genomics Center [NCGC] NIH Molecular Libraries Probe Centers Network [MLPCN] MLPCN Grant: MH095513 Assay Provider: Shyam Biswal Ph.D., Johns Hopkins University Immunity. 2012 Jul 27;37(1):85-95. PMID: 22819042 [2] Curr Pharm Des. 2012;18(16):2320-8. PMID: 22390695
Three microliters containing 3000 THP-1 cells were dispensed into the wells of solid, white, tissue culture treated Greiner 1,536-well plates. Library compounds and positive control, Glyburide, were pin-transferred (23 nL) by a Kalypsys pin-tool equipped with a 1,536-pin array, resulting in final compound concentration ranges of 2.5 nM to 57.5 uM. After 1 hr of cell culture incubation (37 °C, 5% CO2), 1 microL of 1 microg/mL lipopolysaccharide (250 ng/mL, final) and 5 mM ATP (1.25 mM, final) were added to stimulate the cells. After 16 hr of cell culture incubation with the compounds, 1.5 uL of anti-IL-1B acceptor beads (6 ug/mL, final) and biotinylated antibody (0.6 nM, final) were added to the plate, followed by a 1 hr incubation at ambient temperature. To detect the secreted IL-1B, 1.5 uL of AlphaLISA SA-Donor beads (24 ug/mL, final) were added, followed by 30 min of incubation in the dark at ambient temperature. The AlphaLISA signal was read by a PerkinElmer EnVision plate reader with an ultrasensitive luminescence detector and 1536 Plate HTS AlphaScreen aperture (excitation of 680nm and emission of 615nm).
Consider `CCOC(=O)[C@]12Cc3cc(OC)ccc3[C@H]1N(C(C)C)C(=O)c1ccccc12`, for which the activity change is -125% (active). For the compound `CC12CCC3C(CCC4CC(=O)CCC43C)C1CC(=NO)C2=O` (stereo unspecified), the activity change is -101% (active).

Take `Cc1ccc(-n2c(C)cc(/C=C3\C(=O)NC(=O)N(C)C3=O)c2C)cc1C`: the activity change is -4.58%. `O=c1c2ccccc2nc(/C=C/c2ccc(F)cc2)n1-c1ccccc1O`: the activity change was -94.1% (active). To `CCOc1ccc(C2SCC(=O)Nc3c2c(C)nn3C2CCOC(C)(C)C2)cc1` (stereo unspecified) belongs 13.7%; to `C=C(C)C1(CCCC)C(=O)NC(=S)NC1=O`, 11.5%; to `COc1ccc(Br)cc1CNCCc1cccc(Cl)c1`, -72.2% (active). To `CC1C2Cn3c(nc4ccccc43)C1N(C)O2` (stereo unspecified) belongs 32.4%; to `c1ccc(N2Cc3ccccc3-n3nncc3C2)nc1`, 12.3%; to `CC1=CC(=Cc2sc3ccccc3[n+]2C)C=C(C)O1`, -51.7% (active). In the case of `CN(C)c1ccc(/C=C2\CC3C4CC=C5CC(O)CCC5(C)C4CCC3(C)C2=O)cc1` (stereo unspecified) it was 0.523%; in that of `COC(=O)[C@@H]1C(OC(=O)c2ccccc2)CC2CCC1N2C` (stereo partly specified), -10.2%; in that of `Cn1c(O)c(C(=Nc2ccc(F)cc2)c2ccccc2)c(=O)n(C)c1=O`, 3%. On to `CN1CCC(OC(=O)c2cccc(F)c2)CC1`, for which the activity change was -22%. On to `COC(=O)C1=C(c2ccccc2)C[C@@H]2CC[C@H]1N2C(=O)N1CCCCC1`, for which the activity change is -19.1%.

Turning to `CCCCCCCCCCCCn1ccc(=N)cc1`, the activity change is -100% (active). In the case of `Cc1ncoc1C(=O)NCC1=C(c2cccc3ccccc23)C[C@@H]2CC[C@H]1N2Cc1ccco1`, the activity change was -7.11%. On to `CCn1cc(CN2CCCC(C(=O)c3cccc(C(F)(F)F)c3)C2)cn1` (stereo unspecified), for which the activity change was 10.1%. To `O=C(CCN1CCCCC1)NCC(=O)Nc1ccc(Br)cc1C(=O)c1ccccc1` belongs -10.3%; to `Cn1c(C(=O)N2CCC(C(=O)N3CCC4(CC3)OCCO4)CC2)cc2sccc21`, -11.3%. For `C[C@]12CCC3C(CC[C@H]4[C@H](O)[C@H](O)CC[C@]34C)C1CCC2=O` (stereo partly specified), the activity change was 8.07%. In the case of `CN1CCN(C(=S)SCC(=O)Nc2ccc(Cl)cc2C(=O)c2ccccc2)CC1` it was -88% (active). `CCOC(=O)c1cccc(C2=C(CNC(=O)c3ccncc3)[C@H]3CC[C@@H](C2)N3Cc2ccccc2)c1`: the activity change was 41.7%. As to `COc1ccccc1NC(=O)N1C[C@@H]2C[C@@H](C1)c1cccc(=O)n1C2`, the activity change is 1.98%. In the case of `O=C(O)C1CSC(c2cccnc2)N1` (stereo unspecified) it was 0%; in that of `N#CC1=C(N)Oc2c(c(=O)oc3ccccc23)C1c1ccccc1OC(=O)c1cccs1` (stereo unspecified), -86.1% (active). Take `O=c1c2ccccc2nc(CBr)n1-c1ccc(Cl)cc1`: the activity change was -7.74%. Regarding `O=C1NC(=O)N(c2ccccc2)C(=O)/C1=C/c1ccc([N+](=O)[O-])s1`, the activity change was -11.6%. For the compound `COc1ccc(NC(=O)N2Cc3ccccc3-n3nncc3C2)cc1`, the activity change is -5.29%.

`O=C(c1cc(-c2ccncc2)nc2ccccc12)N1CCC2(CC1)OCCO2`: the activity change was 0%. For the compound `CC(=O)NC(=O)NC(C)Cc1ccccc1` (stereo unspecified), the activity change is 11.5%. For the compound `COCc1cc(OC(=O)N(C)C)nc(-c2ccc(C)c(Cl)c2)n1`, the activity change is -2.68%.

Regarding `C[N+]1(C)CCOC(O)(c2ccc(-c3ccc(C4(O)C[N+](C)(C)CCO4)cc3)cc2)C1` (stereo unspecified), the activity change was 7.41%. In the case of `OC1/C(=C/c2ccc(C(F)(F)F)cc2)N2CCC1CC2` (stereo unspecified) it was 22.5%; in that of `COC(=O)C1=C(c2ccc(F)cc2OCc2ccccc2)C[C@@H]2CC[C@H]1N2C(=O)NCc1ccc(C(C)(C)C)cc1`, -29.4%; in that of `O=C(NC1CCCCC1)N1Cc2cc(N3CCCCC3)ccc2-n2nncc2C1`, -7.47%. To `CC1(C)Cc2c(C#N)c(N3CCNCC3)nc(-c3ccco3)c2CS1` belongs -50.4% (active); to `O=C(c1ccccc1[N+](=O)[O-])N1CCC2(CC1)OCCO2`, -4.53%; to `CC=C(C)C(=O)OC1CCN2CC=C(COC(=O)C(O)(C(C)OC)C(C)(C)O)C12` (stereo unspecified), 12.9%. In the case of `CC(=O)C1(O)CCC2C3CCC4=C(Cl)C(=O)CCC4(C)C3CCC21C` (stereo unspecified) it was -20.8%; in that of `CNP1(NC)=Nc2nn(-c3ccccc3)c(N)c2C(c2ccccc2)=N1`, -24.6%; in that of `CC1=C(C(=O)Nc2ccccc2)SCCO1`, 19.6%. With `Cc1cccc(N2C(=O)NC(=O)/C(=C\c3cnn(-c4ccccc4)c3)C2=O)c1`, the activity change is -60% (active). In the case of `C[C@H]1CN([C@@H](C)CO)C(=O)CCCn2nncc2CO[C@H]1CN(C)C(=O)Oc1cccc2ccccc12` it was 24.1%. In the case of `COC(=O)C1=C(c2ccc(F)cc2OCc2ccccc2)C[C@@H]2CC[C@H]1N2C(=O)NCc1ccc(OC)c(OC)c1` it was -5.32%. To `O=c1c2ccccc2[nH]c(=S)n1-c1cccc(Cl)c1` belongs 25.2%.
